A short description of test [1]: qHTS assay for small molecule agonists of the p53 signaling pathway (AID 651631; calls by dose curve; further: nearly all actives have a fitted effect of over 15% in size). An outline of the steps:
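HCT-116 cells carrying a beta-lactamase reporter under p53 response elements were dosed with compound for 16 h at 37 °C. LiveBLAzer B/G FRET substrate was then added for 2 h at room temperature, and fluorescence intensity was read to detect pathway agonism.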
A general note: In qHTS, concentration-response curves come from the screen itself.

Test [2] in a line: qHTS assay for small molecules that induce genotoxicity in human embryonic kidney cells expressing luciferase-tagged ATAD5 (AID 651632). Further: nearly all actives have a fitted effect of over 15% in size. Summed up: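 Genotoxicity read-out via ATAD5-luciferase: HEK293T cells, 16 hr compound incubation at 37C, Amplite detection.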
Test [3] is described as follows: qHTS assay for small molecule agonists of the p53 signaling pathway - cell viability (AID 651633; calls by dose curve;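 further: p53RE-bla HCT reporter cells with a stable beta-lactamase p53 reporter; series mostly up to about 83 µM; nearly all actives have a fitted effect of over 30% in size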). Summed up:
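p53RE-bla cells, seeded at 4,000 per well and rested 5 h at 37 C/5% CO2, received compounds in DMSO for 16 h at 37 C. CellTiter-Glo was then added, and luminescence was read after 30 min at room temperature to gauge cytotoxicity.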

Test [4] is described as follows: qHTS assay for small molecules that induce genotoxicity in human embryonic kidney cells expressing luciferase-tagged ATAD5 - cell viability (AID 651634; calls by dose curve; further: nearly all actives have a fitted effect of over 25% in size). An outline of the steps: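 Live-cell protease activity (CellTiter-Fluor, fluorescence) indicates viability. HEK293T cells with luciferase-tagged ATAD5; 15.5 hr compound treatment at 37C.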
Test [5] can be described thus: qHTS assay for small molecule disruptors of the mitochondrial membrane potential - cell viability (AID 720634; calls by dose curve;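 further: human HepG2 liver cancer cells; series mostly up to about 83 µM; nearly all actives have a fitted effect of over 20% in size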). Summed up: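 Human hepatoma HepG2 cells were treated for 1 hr with test chemicals, then given m-MPI dye and CellTiter-Glo. Cell viability reflects luminescence proportional to cellular ATP.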
Test [6] is described as follows: qHTS assay to test for compound auto fluorescence at 590 nm (red) in HepG2 cells (AID 720674). Summed up:
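Intrinsic compound fluorescence in the red window (Ex/Em 540/590 nm) is measured in attached HepG2 cells exposed for 1 hr, DMSO vehicle as baseline, benchmarked to Rose Bengal sodium.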

The nature of test [7]: qHTS assay to test for compound auto fluorescence at 535 nm (green) in HepG2 cells (AID 720675).
Test [8] can be described thus: qHTS assay to test for compound auto fluorescence at 460 nm (blue) in HEK293 cells (AID 720678). Summed up:
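After cell attachment (4-5 hr, 37C), compounds were pinned onto HEK293 monolayers in 10% dialyzed FBS medium. The blue channel (405/460 nm) was read following overnight culture. Equivalency was calculated against triamterene.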

Test [9] can be described thus: qHTS assay to test for compound auto fluorescence at 590 nm (red) in HEK293 cells (AID 720679). An outline of the steps: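 Plates of HEK293 cells (10% dialyzed FBS) are treated with 23 nL compound or DMSO vehicle after a 4-5 hr attachment period, incubated overnight at 37C, and read for red fluorescence at 540/590nm.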
Test [10] can be described thus: qHTS assay to test for compound auto fluorescence at 535 nm (green) in HEK293 cells (AID 720680).
A short description of test [11]: qHTS assay to test for compound auto fluorescence at 460 nm (blue) in HEK293 cell free culture (AID 720681). An outline of the steps:
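Test compounds were pinned into cell-free culture medium (DMEM with 10% FBS) and fluorescence was read directly at Ex/Em 405/460 nm. Signals were expressed as fluorescence equivalents of triamterene, with DMSO vehicle as control.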

Test [12] in a line: qHTS assay to test for compound auto fluorescence at 535 nm (green) in HEK293 cell free culture (AID 720682). An outline of the steps:
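Green-label autofluorescence (485 nm excitation, 535 nm emission) measured on compound added to cell-free culture medium (DMEM, 10% FBS). Output is expressed relative to fluorescein.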

The nature of test [13]: qHTS assay to test for compound auto fluorescence at 590 nm (red) in HEK293 cell free culture (AID 720683). An outline of the steps:
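Tox21 10K library compounds were pinned into cell-free DMEM with 10% FBS and fluorescence was read at excitation 540 nm. Activity is expressed as Rose Bengal sodium equivalency.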

Test [14] in a line: qHTS assay to test for compound auto fluorescence at 590 nm (red) in HepG2 cell free culture (AID 720684). An outline of the steps:
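Measured in medium alone (MEM containing 10% FBS) following pintool addition of compound; emission at 590 nm with 540 nm excitation, referenced to Rose Bengal sodium.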

Test [15] can be described thus: qHTS assay to test for compound auto fluorescence at 460 nm (blue) in HepG2 cell free culture (AID 720685). Summed up:
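Compound (23 nL) or DMSO pinned into cell-free MEM with 10% FBS; blue fluorescence read at 405/460 nm excitation/emission, expressed as auto-fluorescence equivalency to triamterene.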

A short description of test [16]: qHTS assay to test for compound auto fluorescence at 535 nm (green) in HepG2 cell free culture (AID 720686).
Test [17] is described as follows: qHTS assay to test for compound auto fluorescence at 460 nm (blue) in HepG2 cells (AID 720687). Summed up: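 Cells (2,000/well in MEM with 10% FBS) attached overnight at 37 C, then were exposed to compound or DMSO for 1 hr at 37 C, 5% CO2. Fluorescence read at Ex/Em 405/460 nm, expressed as triamterene-equivalent signal.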
Test [18] has as its target Glucocorticoid receptor (Homo sapiens) (UniProt P04150). Nature of the test: qHTS assay to identify small molecule agonists of the glucocorticoid receptor (GR) signaling pathway (AID 720691; active means well fitted activation curve with a large enough effect in the signal ratio in the repeat runs, not every such curve was filed as active; the % refers to the signal ratio). An outline of the steps:
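Beta-lactamase reporter activity, read as fluorescence intensity, was measured in GR-bla HeLa cells exposed to compounds for 18 h at 37 C and then loaded with LiveBLAzer B/G FRET substrate for 2 h at room temperature.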

For test [19] the target is unchanged. Kind of test: qHTS assay to identify small molecule antagonists of the glucocorticoid receptor (GR) signaling pathway (AID 720692; active means well fitted inhibition curve with a large enough effect in the signal ratio in the repeat runs, not every such curve was filed as active; the % refers to the signal ratio). Summed up:
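Fluorescence from cleaved LiveBLAzer B/G FRET substrate reports GRE-driven beta-lactamase in HeLa cells; compounds are tested against 5 nM dexamethasone (final) over 18 h at 37 C, substrate incubation 2 h at room temperature.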

A short description of test [20]: qHTS assay for small molecule disruptors of the mitochondrial membrane potential (AID 720635). Further: potency means the concentration at half of the fitted maximal effect. Summed up: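 HepG2 cells (2,000/well) attached overnight at 37C, then took compound for 1 hr at 37C, 5% CO2. Mito-MPS dye was added for 30 min; fluorescence was read at 490/535 nm (monomers) and 540/590 nm (aggregates).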

SMILES strings stand for the structures. A number with no mark means an inactive call. Inconclusive results are not listed. Calls of active or inactive are those of the source. Unless noted, the call rests on the fitted dose curve; in most records, active means well fitted curve in the direction sought with a large enough effect in the repeat runs; inconclusive means weak or mixed curves; inactive means no such curve, though single readings can be large; an effect the other way counts as inactive or inconclusive.

Sequence of Glucocorticoid receptor (Homo sapiens) (P04150 whole entry, looked up): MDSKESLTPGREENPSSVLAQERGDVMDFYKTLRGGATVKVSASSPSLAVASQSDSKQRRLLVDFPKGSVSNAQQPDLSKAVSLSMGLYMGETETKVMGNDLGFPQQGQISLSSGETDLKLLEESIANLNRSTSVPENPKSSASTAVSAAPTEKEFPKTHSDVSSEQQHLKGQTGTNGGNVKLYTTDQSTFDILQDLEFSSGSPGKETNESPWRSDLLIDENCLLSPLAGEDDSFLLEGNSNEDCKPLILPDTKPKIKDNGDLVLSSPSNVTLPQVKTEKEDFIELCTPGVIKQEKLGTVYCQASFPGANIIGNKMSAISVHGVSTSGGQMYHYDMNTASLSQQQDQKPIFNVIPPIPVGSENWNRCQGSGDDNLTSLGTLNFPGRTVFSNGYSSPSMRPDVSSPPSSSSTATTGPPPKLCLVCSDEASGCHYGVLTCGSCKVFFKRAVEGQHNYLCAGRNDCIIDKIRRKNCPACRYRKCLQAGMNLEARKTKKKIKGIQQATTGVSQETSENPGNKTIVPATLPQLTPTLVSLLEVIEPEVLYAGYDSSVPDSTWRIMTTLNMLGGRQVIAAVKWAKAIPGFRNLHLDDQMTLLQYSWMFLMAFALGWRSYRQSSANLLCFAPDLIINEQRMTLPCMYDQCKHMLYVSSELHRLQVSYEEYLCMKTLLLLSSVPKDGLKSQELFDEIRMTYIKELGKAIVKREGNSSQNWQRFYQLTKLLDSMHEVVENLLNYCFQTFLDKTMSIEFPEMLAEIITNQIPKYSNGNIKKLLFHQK

In the case of `II`, the Potency result in [1], in test [2], in [3], in test [4], in test [5] and in [19] was “inactive” each time. For the same molecule, the call in test [6], in test [7], in [8], in [9], in [10] and in test [11] was inactive. Moreover, the outcome in [12], in test [13], in test [14], in test [15], in [16] and in test [17] was inactive. In addition, the molecule was classed as inactive in [18].

Take `Brc1ccc(Oc2ccccc2)cc1`: the Potency entry in [1], in test [2], in [3], in [4], in [5] and in [19] was “inactive” each time. For the same molecule, the molecule was classed as inactive in test [6], in test [7], in test [8], in [9], in test [10] and in [11]. Besides, the outcome in [12], in test [13], in [14], in [15], in test [16] and in test [17] was inactive.

Consider `O=C(CBr)OCc1ccccc1`, for which the Potency result in test [1], in test [2], in [3], in test [4], in [5] and in test [19] was “inactive” throughout. In addition, the molecule was classed as inactive in test [6], in test [7], in test [8], in [9], in test [10] and in [11]. The outcome in test [12], in test [13], in [14], in test [15], in test [16] and in test [17] was inactive. Also, the result in test [18] was inactive.

As for `O=C(O)c1ccccc1C(=O)Nc1cccc2ccccc12`, the Potency entry in test [1], in test [2], in test [3], in [4] and in test [5] was “inactive” throughout. For the same molecule, the molecule was called inactive in test [6], in [7], in test [8], in test [9], in test [10] and in test [11]. The molecule was called inactive in test [12], in test [13], in test [14], in [15], in [16] and in [17].

For `CC(=O)C(C)(C)C`, the Potency entry in test [1], in test [2], in test [3], in [4], in test [5] and in test [19] was “inactive” in each case. Moreover, the outcome in test [6], in test [7], in [8], in [9], in test [10] and in test [11] was inactive. The molecule was called inactive in [12], in test [13], in test [14], in [15], in test [16] and in [17]. Moreover, the molecule was called inactive in [18].

With `NCCCNCCCN`, the Potency result in test [1], in [3], in test [4] and in test [5] was “inactive” each time. Also, the molecule was called inactive in [6], in test [7], in test [8], in test [9], in test [10] and in test [11]. The call in [12], in [13], in test [14], in [15], in test [16] and in [17] was inactive. Also, the outcome in test [18] was inactive.

Consider `ClCC(Br)CBr` (configuration not stated), for which the Potency entry in test [1], in test [2], in [3], in [4], in [5] and in test [19] was “inactive” each time. In addition, the result in test [6], in test [7], in test [8], in test [9], in test [10] and in test [11] was inactive. Further, the outcome in [12], in test [13], in test [14], in test [15], in test [16] and in test [17] was inactive.

`C=CC(=O)OC`: the Potency result in [1], in test [3], in [4] and in [5] was “inactive” each time. The molecule was classed as inactive in [6], in test [7], in test [8], in [9], in test [10] and in test [11]. Moreover, the outcome in test [12], in [13], in test [14], in test [15], in test [16] and in test [17] was inactive.

As to `CCCCCC[N+](=O)[O-]`, the Potency result in [1], in test [3], in [5] and in test [19] was “inactive” in each case. In addition, the call in test [6], in test [7], in test [9], in [10], in [11] and in test [12] was inactive. Also, the result in test [13], in test [14], in test [15], in test [16], in test [17] and in test [18] was inactive.

With `O=C1C(Cl)C(CCl)CN1c1cccc(C(F)(F)F)c1` (configuration not stated), the Potency entry in [1], in test [2], in test [3] and in test [4] was “inactive” throughout. Further, the call in test [6], in test [7], in [9], in test [10], in test [11] and in [12] was inactive. The result in [13], in test [14], in test [15], in test [16], in test [17] and in test [18] was inactive.

On to `Cc1ccccc1C(=O)Nc1cccc(OC(C)C)c1`, for which the Potency entry in [1], in test [2], in test [3], in test [4] and in test [19] was “inactive” in each case. Besides, the Potency in test [20] was 30.6 µM (active). For the same molecule, the outcome in test [6], in [7], in test [8], in test [9], in [10] and in test [11] was inactive. For the same molecule, the outcome in test [12], in test [13], in [14], in test [15], in test [16] and in test [17] was inactive. The molecule was called inactive in test [18].

Regarding `C=CCCl`, the Potency result in test [1], in test [2], in test [3], in test [4] and in test [5] was “inactive” in each case. Besides, the call in test [6], in test [7], in test [9], in test [10], in [11] and in [12] was inactive. Besides, the molecule was called inactive in test [13], in test [14], in [15], in [16], in test [17] and in test [18].

`COP(=S)(OC)Oc1ccc([N+](=O)[O-])cc1Cl`: the Potency entry in [1], in test [2], in [3] and in [19] was “inactive” in each case. Besides, the Potency in test [20] is 24.3 µM (active). Moreover, the outcome in test [6], in [7], in test [8], in test [9], in [10] and in [11] was inactive. In addition, the result in test [12], in test [13], in [14], in test [15], in test [16] and in test [17] was inactive. In addition, the molecule was classed as inactive in [18].

As for `CCCCc1c(C)nc(NCC)nc1OS(=O)(=O)N(C)C`, the Potency result in test [1], in [2], in [3] and in [4] was “inactive” in each case. Further, in [20], the Potency is 21.7 µM (active). Moreover, the molecule was classed as inactive in [6], in [7], in test [8], in test [9], in test [10] and in [11]. Besides, the result in test [12], in [13], in test [14], in test [15], in test [16] and in test [17] was inactive. The result in test [18] was inactive.

The values above are taken from PubChem BioAssay (Tox21).
